PubChem BioAssay (NCATS)
Several values for one entry are separate records, joined by “and”; a condition that tells them apart may be missing. Identical values can stand only once. Inconclusive results are not listed. A call without a number means that no potency is given here. Activity calls are given as the source filed them. Calls follow the shape of the dose curve; as a rule, active = well fitted curve in the direction sought with a large enough effect; inconclusive = small, poorly fitted or top-dose-only effect, or another doubt; inactive = no such curve, though single readings can be large; an effect the other way counts as inactive or inconclusive. Where a SMILES comes first, the peptide text is derived from it. [ ]: non-standard residue; d: D form. pGlu = O=C1CC[C@@H](C(=O)O)N1; Thz = O=C(O)[C@@H]1CSCN1

Assay: qHTS assay to identify small molecule inhibitors of chordoma cells - UCH-2 (AID 1259356); also: potency is read from the fitted curve at half-maximal effect
Conditions: UCH-2 chordoma viability, CellTiter-Glo ATP luminescence, 48 h; series mostly up to 46.1 µM

Row | Structure (SMILES) | Potency
1 | Cc1onc(-c2c(F)cccc2Cl)c1C(=O)N[C@@H]1C(=O)N2[C@@H]1SC(C)(C)[C@@H]2C(=O)O | inactive
2 | CC1(C)C[C@@H]1C(=O)N/C(=C\CCCCSC[C@H](N)C(=O)O)C(=O)O | inactive
3 | O=C(Nc1ccc(C(=O)O)c(O)c1)c1ccccc1 | inactive
4 | O=C(OCc1ccccc1)c1ccccc1 | inactive
5 | Cc1ccc(C(=O)c2ccc(CC(=O)O)n2C)cc1 | inactive
6 | O=C(O)[C@H](O)[C@@H](O)[C@H](O)[C@H](O)CO | inactive
7 | COc1cc(CNC(=O)CCCC/C=C/C(C)C)ccc1O | inactive
8 | C=C(Nc1ccc(OCC)cc1)Nc1ccc(OCC)cc1 | inactive
9 | Nc1ccc(O)c(C(=O)O)c1 | inactive
10 | CC(C(=O)O)c1ccc2c(c1)[nH]c1ccc(Cl)cc12 (stereo not given) | inactive
11 | C[S+](CC[C@H](N)C(=O)O)C[C@H]1O[C@@H](n2cnc3c(N)ncnc32)[C@H](O)[C@@H]1O (stereo not given in full) | inactive
12 | CN1[C@@H]2CC[C@H]1CC(OC(c1ccccc1)c1ccccc1)C2 (stereo not given in full) | inactive
13 | O=C(O)Cc1ccc(-c2ccccc2)cc1 | inactive
14 | CO[C@H]1C[C@@H]2CC[C@@H](C)[C@@](O)(O2)C(=O)C(=O)N2CCCC[C@H]2C(=O)O[C@H]([C@H](C)C[C@@H]2CC[C@@H](O)[C@H](OC)C2)CC(=O)[C@H](C)C=C(C)[C@@H](O)[C@@H](OC)C(=O)[C@H](C)C[C@H](C)/C=C/C=CC=C1C | inactive
15 | C=CCN1C(=O)C(CC(C)C)NC1=S (stereo not given) | inactive
16 | O=C1CC[C@@H](C(=O)N2CSC[C@H]2C(=O)O)N1 ([pGlu]-[Thz]-OH) | inactive

Row | Structure (SMILES) | Potency
17 | c1ccc2sc(SSc3nc4ccccc4s3)nc2c1 | inactive
18 | CC(=O)[C@]1(O)Cc2c(O)c3c(c(O)c2[C@@H](O[C@H]2C[C@H](N)[C@H](O)[C@H](C)O2)C1)C(=O)c1c(O)cccc1C3=O | 20.6 µM (active)
19 | COc1cc(/C=C/C(=O)CC(=O)/C=C/c2ccc(O)c(OC)c2)ccc1O | inactive
20 | O=C(O)[C@H](CC(=O)N1C[C@H]2CCCC[C@H]2C1)Cc1ccccc1 | inactive
21 | CCCCCC[C@@H](O)C/C=C\CCCCCCCC(=O)O | inactive
22 | CCCCC[C@H](O)/C=C/[C@@H]1[C@@H](C/C=C\CCCC(=O)O)[C@@H](O)C[C@H]1O | inactive
23 | C=CCCCCCCCCC(=O)O | inactive
24 | CN1[C@@H]2CC[C@H]1CC(OC(=O)C(CO)c1ccccc1)C2 (stereo not given in full) | inactive
25 | CC1(C)S[C@@H]2[C@H](NC(=O)[C@H](N)c3ccc(O)cc3)C(=O)N2[C@H]1C(=O)O | inactive
26 | CC[C@H]1OC(=O)[C@H](C)[C@@H](O[C@H]2C[C@@](C)(OC)[C@@H](O)[C@H](C)O2)[C@H](C)[C@@H](O[C@@H]2O[C@H](C)C[C@H](N(C)C)[C@H]2O)[C@](C)(O)C[C@@H](C)C(=O)[C@H](C)[C@@H](O)[C@]1(C)O | inactive
27 | CC[C@H]1OC(=O)[C@H](C)C(=O)[C@H](C)[C@@H](O[C@@H]2O[C@H](C)C[C@H](N(C)C)[C@H]2O)[C@](C)(OC)C[C@@H](C)C(=O)[C@H](C)[C@H]2N(CCCCn3cnc(-c4cccnc4)c3)C(=O)O[C@]12C | inactive
28 | O=C(O)COc1ccc(C(=O)c2cccs2)c(Cl)c1Cl | inactive
29 | O=C(O)/C=C/C(O)c1ccc(Cl)cc1 (stereo not given) | inactive
30 | CC(=O)O[C@H]1C[C@@]2(C)[C@@H](C[C@@H](O)[C@H]3[C@@]4(C)CC[C@@H](O)[C@@H](C)[C@@H]4CC[C@@]32C)/C1=C(\CCC=C(C)C)C(=O)O | inactive
31 | O=C(O)c1ccccc1Nc1cccc(C(F)(F)F)c1 | inactive

Assay: P-glycoprotein substrates identified in KB-3-1 adenocarcinoma cell line, qHTS therapeutic library screen (AID 1346986); also: nearly all actives have a fitted effect of over 60% in size
Conditions: KB-3-1 parental cells viability, CellTiter-Glo, 72 h; series mostly up to 44.5 µM
In short: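 Counter-screen: cherry-picked hits retested in the KB pair and in HEK-293 pcDNA/MDR-19 cells ± tariquidar. Primary screen used 72 h CellTiter-Glo viability in KB-3-1 and KB-8-5-11.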

Row | Structure (SMILES) | Potency
32 | Cc1onc(-c2c(F)cccc2Cl)c1C(=O)N[C@@H]1C(=O)N2[C@@H]1SC(C)(C)[C@@H]2C(=O)O | inactive
33 | COc1cc(CNC(=O)CCCC/C=C/C(C)C)ccc1O | inactive
34 | CN1[C@@H]2CC[C@H]1CC(OC(c1ccccc1)c1ccccc1)C2 (stereo not given in full) | inactive
35 | O=C1CC[C@@H](C(=O)N2CSC[C@H]2C(=O)O)N1 ([pGlu]-[Thz]-OH) | inactive
36 | CC(=O)O[C@H]1C[C@@]2(C)[C@@H](C[C@@H](O)[C@H]3[C@@]4(C)CC[C@@H](O)[C@@H](C)[C@@H]4CC[C@@]32C)/C1=C(\CCC=C(C)C)C(=O)O | inactive

Assay: P-glycoprotein substrates identified in KB-8-5-11 adenocarcinoma cell line, qHTS therapeutic library screen (AID 1346987); also: nearly all actives have a fitted effect of over 65% in size; also: potency is read from the fitted curve at half-maximal effect
Conditions: KB-8-5-11 (P-gp overexpressing) viability, CellTiter-Glo, 72 h; series mostly up to 44.5 µM
In short: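 P-gp-mediated resistance screen: KB-8-5-11 cells treated 72 h with compounds in dose-response. CellTiter-Glo viability.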

Row | Structure (SMILES) | Potency
37 | Cc1onc(-c2c(F)cccc2Cl)c1C(=O)N[C@@H]1C(=O)N2[C@@H]1SC(C)(C)[C@@H]2C(=O)O | inactive
38 | CC1(C)C[C@@H]1C(=O)N/C(=C\CCCCSC[C@H](N)C(=O)O)C(=O)O | inactive
39 | O=C(Nc1ccc(C(=O)O)c(O)c1)c1ccccc1 | inactive
40 | O=C(OCc1ccccc1)c1ccccc1 | inactive
41 | Cc1ccc(C(=O)c2ccc(CC(=O)O)n2C)cc1 | inactive
42 | O=C(O)[C@H](O)[C@@H](O)[C@H](O)[C@H](O)CO | inactive
43 | COc1cc(CNC(=O)CCCC/C=C/C(C)C)ccc1O | inactive
44 | C=C(Nc1ccc(OCC)cc1)Nc1ccc(OCC)cc1 | inactive
45 | Nc1ccc(O)c(C(=O)O)c1 | inactive
46 | CC(C(=O)O)c1ccc2c(c1)[nH]c1ccc(Cl)cc12 (stereo not given) | inactive
47 | C[S+](CC[C@H](N)C(=O)O)C[C@H]1O[C@@H](n2cnc3c(N)ncnc32)[C@H](O)[C@@H]1O (stereo not given in full) | inactive
48 | CN1[C@@H]2CC[C@H]1CC(OC(c1ccccc1)c1ccccc1)C2 (stereo not given in full) | inactive
49 | O=C(O)Cc1ccc(-c2ccccc2)cc1 | inactive
50 | CO[C@H]1C[C@@H]2CC[C@@H](C)[C@@](O)(O2)C(=O)C(=O)N2CCCC[C@H]2C(=O)O[C@H]([C@H](C)C[C@@H]2CC[C@@H](O)[C@H](OC)C2)CC(=O)[C@H](C)C=C(C)[C@@H](O)[C@@H](OC)C(=O)[C@H](C)C[C@H](C)/C=C/C=CC=C1C | inactive
51 | S=c1[nH]c2ccccc2s1 | inactive
52 | C=CCN1C(=O)C(CC(C)C)NC1=S (stereo not given) | inactive
53 | O=C1CC[C@@H](C(=O)N2CSC[C@H]2C(=O)O)N1 ([pGlu]-[Thz]-OH) | inactive

Row | Structure (SMILES) | Potency
54 | c1ccc2sc(SSc3nc4ccccc4s3)nc2c1 | inactive
55 | CC(=O)[C@]1(O)Cc2c(O)c3c(c(O)c2[C@@H](O[C@H]2C[C@H](N)[C@H](O)[C@H](C)O2)C1)C(=O)c1c(O)cccc1C3=O | 5.17 µM (active) and 4.11 µM (active)
56 | COc1cc(/C=C/C(=O)CC(=O)/C=C/c2ccc(O)c(OC)c2)ccc1O | inactive
57 | O=C(O)[C@H](CC(=O)N1C[C@H]2CCCC[C@H]2C1)Cc1ccccc1 | inactive
58 | CCCCCC[C@@H](O)C/C=C\CCCCCCCC(=O)O | inactive
59 | CCCCC[C@H](O)/C=C/[C@@H]1[C@@H](C/C=C\CCCC(=O)O)[C@@H](O)C[C@H]1O | inactive
60 | C=CCCCCCCCCC(=O)O | inactive
61 | CN1[C@@H]2CC[C@H]1CC(OC(=O)C(CO)c1ccccc1)C2 (stereo not given in full) | inactive
62 | CC1(C)S[C@@H]2[C@H](NC(=O)[C@H](N)c3ccc(O)cc3)C(=O)N2[C@H]1C(=O)O | inactive
63 | CC[C@H]1OC(=O)[C@H](C)[C@@H](O[C@H]2C[C@@](C)(OC)[C@@H](O)[C@H](C)O2)[C@H](C)[C@@H](O[C@@H]2O[C@H](C)C[C@H](N(C)C)[C@H]2O)[C@](C)(O)C[C@@H](C)C(=O)[C@H](C)[C@@H](O)[C@]1(C)O | inactive
64 | CC[C@H]1OC(=O)[C@H](C)C(=O)[C@H](C)[C@@H](O[C@@H]2O[C@H](C)C[C@H](N(C)C)[C@H]2O)[C@](C)(OC)C[C@@H](C)C(=O)[C@H](C)[C@H]2N(CCCCn3cnc(-c4cccnc4)c3)C(=O)O[C@]12C | inactive
65 | O=C(O)COc1ccc(C(=O)c2cccs2)c(Cl)c1Cl | inactive
66 | O=C(O)/C=C/C(O)c1ccc(Cl)cc1 (stereo not given) | inactive
67 | CC(=O)O[C@H]1C[C@@]2(C)[C@@H](C[C@@H](O)[C@H]3[C@@]4(C)CC[C@@H](O)[C@@H](C)[C@@H]4CC[C@@]32C)/C1=C(\CCC=C(C)C)C(=O)O | inactive
68 | COC(=O)C1=C(C)NC(C)=C(C(=O)OC)C1c1cccc(NC(=O)NCCCN2CCC(c3cccc(OC)c3)CC2)c1 | inactive
69 | CN(CCCOc1ccc(Cc2ccccc2)cc1)CCC(=O)O | inactive
70 | O=C(O)c1ccccc1Nc1cccc(C(F)(F)F)c1 | inactive
